Test results reported in the supplement of paper PMC10849652.
About 7,900 targets were measured; listed, in parts, are those with a hit and a random draw of the rest. About 0.6% of all pairs of compound and target were hits. Values without a mark were called inactive.

How the values were obtained:
Assay in all cases: log2 fold change, soluble protein after heating vs DMSO (PISA); higher = thermal stabilisation; K562 cells, 10 uM, 30 min; active = over 0.2 and 3.5 SD of the protein, either way, in both replicates (recomputed)
[1] = compound: CC[C@@H]1C(=O)N(C)c2cnc(Nc3ccc(C(=O)NC4CCN(C)CC4)cc3OC)nc2N1C1CCCC1
Method in brief: (§1)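 Values are thermal stability changes relative to control samples and are taken from duplicates. They are stated as log2 fold changes. Before quantification by TMTpro 16plex LC-MS/MS with equalised channel sums, K562 cells at 2×10^6 cells/mL were treated with 10 μM compound for 30 min, heated in aliquots for 3 min across 48°C-58°C, pooled, extracted in PBS with 0.5% NP-40 at 4°C, and centrifuged at 21,000xg for 90 min to give the soluble supernatant.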

volasertib = compound: CC[C@@H]1C(=O)N(C)c2cnc(Nc3ccc(C(=O)N[C@H]4CC[C@H](N5CCN(CC6CC6)CC5)CC4)cc3OC)nc2N1C(C)C [volasertib]
Method in brief: as §1

[2] = compound: CC[C@H](C)N1C=C(C2=C(C=C(C=C21)C3=CN=C(C=C3)N4CCNCC4)C(=O)NCC5=C(C=C(NC5=O)C)C)C
Method in brief: as §1

epoxomicin = compound: CC[C@H](C)[C@@H](C(=O)N[C@@H]([C@@H](C)O)C(=O)N[C@@H](CC(C)C)C(=O)[C@]1(CO1)C)NC(=O)[C@H]([C@@H](C)CC)N(C)C(=O)C [epoxomicin]
Method in brief: as §1

[3] = compound: CCn1c(C(=O)N(C2CC2)C2CC2)cc2c3c(ncn3C)c(Nc3cc(C)n(C)n3)nc21
Method in brief: as §1

[4] = compound: CCn1cc(-c2ccnc3[nH]c(-c4cccc(CN(C)C)c4)cc23)c(-c2ccc(NC(=O)N(C)C)cc2)n1
Method in brief: as §1

[5] = compound: CN(C)CC(=O)Nc1ccc2[nH]c(=O)c3ccccc3c2c1
Method in brief: as §1

rosiglitazone = compound: CN(CCOC1=CC=C(C=C1)C[C@H]2C(=O)NC(=O)S2)C3=CC=CC=N3 (racemic) [rosiglitazone]
Method in brief: as §1

[6] = compound: CN1C2=C(C3=C1C(=O)N(N=C3)CC4=CC(=CC=C4)N)SC(=C2)S(=O)C
Method in brief: as §1

[7] = compound: CN1CCC(CNc2ccc3ncc(-c4cccc(OC(F)(F)F)c4)n3n2)CC1
Method in brief: as §1

Chain of UniProt Q07973 (Q07973 whole entry, looked up): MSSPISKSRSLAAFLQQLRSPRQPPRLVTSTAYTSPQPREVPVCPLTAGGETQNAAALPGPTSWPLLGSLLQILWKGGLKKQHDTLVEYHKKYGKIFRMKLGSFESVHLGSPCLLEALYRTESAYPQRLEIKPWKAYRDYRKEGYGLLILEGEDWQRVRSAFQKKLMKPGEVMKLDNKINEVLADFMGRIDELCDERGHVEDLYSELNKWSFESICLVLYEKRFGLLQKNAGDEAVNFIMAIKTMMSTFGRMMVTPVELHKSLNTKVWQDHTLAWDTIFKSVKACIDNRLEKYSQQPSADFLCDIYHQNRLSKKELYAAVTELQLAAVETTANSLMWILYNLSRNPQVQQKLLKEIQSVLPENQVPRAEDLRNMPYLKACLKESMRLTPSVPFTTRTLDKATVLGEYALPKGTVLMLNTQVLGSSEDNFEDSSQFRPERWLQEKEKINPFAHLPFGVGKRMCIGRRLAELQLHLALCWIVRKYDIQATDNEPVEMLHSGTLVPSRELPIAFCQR
Chain of UniProt P68104 (P68104 whole entry, looked up): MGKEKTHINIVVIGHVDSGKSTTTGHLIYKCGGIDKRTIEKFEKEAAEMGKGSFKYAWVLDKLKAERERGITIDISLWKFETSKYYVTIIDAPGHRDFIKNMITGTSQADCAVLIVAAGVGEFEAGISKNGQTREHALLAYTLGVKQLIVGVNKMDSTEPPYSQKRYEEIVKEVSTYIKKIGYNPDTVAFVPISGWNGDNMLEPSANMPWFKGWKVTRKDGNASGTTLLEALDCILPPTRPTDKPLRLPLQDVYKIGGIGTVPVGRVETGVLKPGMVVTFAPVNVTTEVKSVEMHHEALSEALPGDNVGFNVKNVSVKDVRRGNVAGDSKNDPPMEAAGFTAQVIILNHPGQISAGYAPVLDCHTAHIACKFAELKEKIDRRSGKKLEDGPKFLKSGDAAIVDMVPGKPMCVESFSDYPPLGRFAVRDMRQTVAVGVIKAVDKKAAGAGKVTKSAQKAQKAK
Chain of UniProt Q9UBM7 (Q9UBM7 whole entry, looked up): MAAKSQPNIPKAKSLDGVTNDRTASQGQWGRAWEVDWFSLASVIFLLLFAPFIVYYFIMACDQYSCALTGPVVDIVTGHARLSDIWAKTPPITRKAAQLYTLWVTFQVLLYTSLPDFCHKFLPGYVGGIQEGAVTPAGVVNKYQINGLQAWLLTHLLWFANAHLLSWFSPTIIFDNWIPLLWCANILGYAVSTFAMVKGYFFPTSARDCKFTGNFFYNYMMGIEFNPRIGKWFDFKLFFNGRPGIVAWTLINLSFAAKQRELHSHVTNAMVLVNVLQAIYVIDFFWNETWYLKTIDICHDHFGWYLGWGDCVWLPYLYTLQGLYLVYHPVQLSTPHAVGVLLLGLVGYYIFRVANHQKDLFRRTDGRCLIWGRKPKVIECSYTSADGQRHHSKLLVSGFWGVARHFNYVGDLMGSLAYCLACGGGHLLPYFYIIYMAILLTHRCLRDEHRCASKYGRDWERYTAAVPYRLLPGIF
Chain of UniProt P11182 (P11182 whole entry, looked up): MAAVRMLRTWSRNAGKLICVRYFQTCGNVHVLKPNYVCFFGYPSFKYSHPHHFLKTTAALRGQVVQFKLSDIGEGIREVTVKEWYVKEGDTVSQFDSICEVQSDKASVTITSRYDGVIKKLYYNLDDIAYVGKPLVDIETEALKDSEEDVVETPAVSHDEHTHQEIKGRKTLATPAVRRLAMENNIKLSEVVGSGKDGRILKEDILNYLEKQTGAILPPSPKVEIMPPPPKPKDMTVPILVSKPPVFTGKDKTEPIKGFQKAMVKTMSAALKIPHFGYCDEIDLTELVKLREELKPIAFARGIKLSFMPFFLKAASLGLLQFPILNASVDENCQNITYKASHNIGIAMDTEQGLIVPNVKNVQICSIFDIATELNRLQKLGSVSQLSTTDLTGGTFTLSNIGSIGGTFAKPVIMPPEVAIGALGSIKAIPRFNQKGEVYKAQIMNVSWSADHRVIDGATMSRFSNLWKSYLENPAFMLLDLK
Chain of UniProt Q9UER7 (Q9UER7 whole entry, looked up): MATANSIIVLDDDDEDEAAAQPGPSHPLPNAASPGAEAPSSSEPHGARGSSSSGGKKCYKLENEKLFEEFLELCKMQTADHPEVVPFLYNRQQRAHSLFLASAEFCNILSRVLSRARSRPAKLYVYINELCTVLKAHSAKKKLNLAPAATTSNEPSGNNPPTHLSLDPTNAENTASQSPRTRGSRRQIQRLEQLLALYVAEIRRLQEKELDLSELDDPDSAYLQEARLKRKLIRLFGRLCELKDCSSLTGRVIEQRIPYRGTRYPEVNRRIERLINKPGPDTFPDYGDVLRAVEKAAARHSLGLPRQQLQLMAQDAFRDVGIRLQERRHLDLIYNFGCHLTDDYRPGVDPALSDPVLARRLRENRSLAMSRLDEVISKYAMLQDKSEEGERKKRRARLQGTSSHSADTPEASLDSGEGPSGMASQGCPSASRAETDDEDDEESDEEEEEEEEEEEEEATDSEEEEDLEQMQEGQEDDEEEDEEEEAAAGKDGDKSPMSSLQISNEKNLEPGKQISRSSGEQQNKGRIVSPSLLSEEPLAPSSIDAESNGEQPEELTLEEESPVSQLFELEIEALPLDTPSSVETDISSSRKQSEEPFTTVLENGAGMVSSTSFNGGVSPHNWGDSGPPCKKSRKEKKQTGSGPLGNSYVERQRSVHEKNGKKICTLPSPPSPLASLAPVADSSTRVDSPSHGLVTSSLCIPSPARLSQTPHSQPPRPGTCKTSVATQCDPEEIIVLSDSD
Chain of UniProt Q86YN1 (Q86YN1 whole entry, looked up): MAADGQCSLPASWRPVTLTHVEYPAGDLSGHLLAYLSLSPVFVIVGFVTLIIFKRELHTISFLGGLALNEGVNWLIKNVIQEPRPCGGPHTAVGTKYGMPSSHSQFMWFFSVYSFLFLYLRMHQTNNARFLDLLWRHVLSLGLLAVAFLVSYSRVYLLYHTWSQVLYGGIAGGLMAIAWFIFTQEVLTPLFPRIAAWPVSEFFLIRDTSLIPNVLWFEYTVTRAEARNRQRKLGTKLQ
Chain of UniProt Q9H410 (Q9H410 whole entry, looked up): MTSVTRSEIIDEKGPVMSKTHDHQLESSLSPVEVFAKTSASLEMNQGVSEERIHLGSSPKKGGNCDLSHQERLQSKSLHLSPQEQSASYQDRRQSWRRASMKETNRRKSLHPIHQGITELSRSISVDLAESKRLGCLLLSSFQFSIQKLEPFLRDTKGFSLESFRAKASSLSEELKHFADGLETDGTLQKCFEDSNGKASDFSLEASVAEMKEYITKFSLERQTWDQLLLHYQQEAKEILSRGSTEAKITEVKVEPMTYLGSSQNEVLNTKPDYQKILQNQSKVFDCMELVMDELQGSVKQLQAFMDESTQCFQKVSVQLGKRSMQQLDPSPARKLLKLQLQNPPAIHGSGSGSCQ
Chain of UniProt Q8WYA6 (Q8WYA6 whole entry, looked up): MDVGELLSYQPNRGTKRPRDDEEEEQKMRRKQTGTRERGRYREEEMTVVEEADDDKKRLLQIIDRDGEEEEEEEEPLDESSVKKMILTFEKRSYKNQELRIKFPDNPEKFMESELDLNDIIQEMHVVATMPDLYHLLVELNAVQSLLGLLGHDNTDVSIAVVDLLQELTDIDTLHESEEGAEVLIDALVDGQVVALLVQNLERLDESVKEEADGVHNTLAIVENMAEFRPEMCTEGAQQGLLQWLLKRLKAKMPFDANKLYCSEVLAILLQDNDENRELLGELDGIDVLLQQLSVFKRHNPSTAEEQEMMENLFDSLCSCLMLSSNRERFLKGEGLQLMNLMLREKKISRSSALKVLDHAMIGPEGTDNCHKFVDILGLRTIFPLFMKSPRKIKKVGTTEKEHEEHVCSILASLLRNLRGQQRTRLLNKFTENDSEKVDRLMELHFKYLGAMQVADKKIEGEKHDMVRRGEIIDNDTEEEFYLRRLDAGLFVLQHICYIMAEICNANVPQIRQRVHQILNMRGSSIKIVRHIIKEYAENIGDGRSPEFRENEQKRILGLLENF
Chain of UniProt Q96PV7 (Q96PV7 whole entry, looked up): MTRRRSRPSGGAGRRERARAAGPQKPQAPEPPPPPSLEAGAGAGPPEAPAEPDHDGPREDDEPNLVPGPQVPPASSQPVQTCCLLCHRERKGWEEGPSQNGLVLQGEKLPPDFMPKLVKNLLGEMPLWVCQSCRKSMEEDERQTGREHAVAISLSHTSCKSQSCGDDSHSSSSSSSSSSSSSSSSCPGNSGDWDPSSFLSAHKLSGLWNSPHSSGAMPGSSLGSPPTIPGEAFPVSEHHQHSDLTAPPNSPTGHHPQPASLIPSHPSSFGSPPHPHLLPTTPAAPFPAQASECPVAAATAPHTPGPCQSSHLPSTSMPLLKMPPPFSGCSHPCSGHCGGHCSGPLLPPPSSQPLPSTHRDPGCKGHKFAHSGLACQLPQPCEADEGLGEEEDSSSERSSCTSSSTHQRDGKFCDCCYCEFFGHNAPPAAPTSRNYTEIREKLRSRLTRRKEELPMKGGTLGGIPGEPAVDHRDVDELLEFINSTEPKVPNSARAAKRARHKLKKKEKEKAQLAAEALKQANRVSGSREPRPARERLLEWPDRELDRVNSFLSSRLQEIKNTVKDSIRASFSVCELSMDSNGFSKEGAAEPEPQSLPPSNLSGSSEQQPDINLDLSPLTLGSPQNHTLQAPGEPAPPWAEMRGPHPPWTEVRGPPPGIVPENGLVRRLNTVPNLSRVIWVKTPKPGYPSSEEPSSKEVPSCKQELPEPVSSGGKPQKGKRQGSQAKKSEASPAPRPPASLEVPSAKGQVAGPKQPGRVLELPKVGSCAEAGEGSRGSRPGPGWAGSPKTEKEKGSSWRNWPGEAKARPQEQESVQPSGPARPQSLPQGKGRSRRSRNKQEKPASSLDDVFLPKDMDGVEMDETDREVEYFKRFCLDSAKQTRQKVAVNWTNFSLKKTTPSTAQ
Chain of UniProt Q8N8J7 (Q8N8J7 whole entry, looked up): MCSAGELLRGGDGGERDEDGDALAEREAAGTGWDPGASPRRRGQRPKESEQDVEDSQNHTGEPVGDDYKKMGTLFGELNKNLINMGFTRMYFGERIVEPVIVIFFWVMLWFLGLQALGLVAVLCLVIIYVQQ

Row | Target | log2 fold change [1] | log2 fold change (volasertib) | log2 fold change [2] | log2 fold change (epoxomicin) | log2 fold change [3] | log2 fold change [4] | log2 fold change [5] | log2 fold change (rosiglitazone) | log2 fold change [6] | log2 fold change [7]
1 | ERLIN1 (UniProt O75477) | -0.01 | -0.025 | 0.07 | 0.018 | 0.01 | 0.057 | 0.003 | 0.016 | 0.095 | 0.116
2 | DHCR7 (UniProt Q9UBM7) | 0.409 | 1.68 (active) | 0.054 | 0.154 | -0.044 | 0.522 (active) | 0.085 | 0.032 | -0.055 | 0.203
3 | CYFIP1 (UniProt Q7L576) | -0.011 | -0.233 (active) | 0.046 | 0.02 | -0.008 | 0.011 | 0.024 | 0.045 | 0.001 | -0.034
4 | CUEDC2 (UniProt Q9H467) | -0.044 | -0.133 | 0.033 | 0.118 | -0.01 | -0.001 | -0.01 | 0.105 | -0.038 | -0.067
5 | CYP24A1 (UniProt Q07973) | 0.252 | 0.379 | -0.209 | – | -0.126 | 0.065 | -0.175 | -0.205 | 0.288 | 0.198
6 | DBT (UniProt P11182) | 0.068 | 0.009 | -0.01 | -0.022 | -0.018 | -0.001 | -0.14 | -0.025 | 0.015 | 0.045
7 | EIF2AK3 (UniProt Q9NZJ5) | 0.322 | -0.114 | 0.357 | 0.033 | -0.295 | 0.106 | – | -0.308 | 0.14 | -0.017
8 | DLD (UniProt P09622) | 0.043 | 0.143 | -0.028 | -0.015 | 0.049 | -0.007 | -0.012 | -0.008 | -0.035 | -0.118
9 | DOLPP1 (UniProt Q86YN1) | -0.062 | -0.008 | -0.052 | – | -0.129 | – | 0.133 | -0.034 | – | –
10 | FAAP100 (UniProt Q0VG06) | -0.01 | 0.149 | -0.02 | 0.139 | -0.05 | -0.093 | 0.061 | 0.006 | -0.02 | 0.124
11 | EXOC4 (UniProt Q96A65) | -0.145 | -0.606 (active) | 0.095 | 0.005 | -0.129 | 0.021 | 0.061 | 0.021 | 0.103 | -0.243
12 | CYB561A3 isoform 2 (UniProt Q8NBI2) | -0.058 | 0.103 | -0.089 | – | -0.007 | -0.241 | – | 0.052 | -0.021 | 0.032
13 | DNAJC24 (UniProt Q6P3W2) | -0.318 | -0.244 | 0.029 | 0.034 | 0.049 | – | -0.027 | -0.01 | -0.284 | –
14 | DSN1 (UniProt Q9H410) | -0.218 | -0.418 (active) | -0.034 | -0.004 | -0.107 | – | 0.007 | -0.086 | -0.008 | –
15 | FAM193B (UniProt Q96PV7) | 0.126 | 0.092 | – | -0.033 | – | – | -0.442 | 0.027 | 0.247 | –
16 | EEF1A1 (UniProt P68104) | -0.19 | 0.098 | 0.131 | 0.148 | 0.021 | – | 0.165 | -0.326 | -0.121 | –
17 | EEF1AKNMT (UniProt Q8N6R0) | -0.082 | -0.564 (active) | 0.111 | 0.012 | -0.038 | 0.134 | 0.092 | 0.022 | 0.075 | -0.095
18 | ENTPD7 (UniProt Q9NQZ7) | -0.204 | -0.233 | 0.08 | 0.032 | 0.032 | – | – | 0.061 | -0.021 | –
19 | FAM241A (UniProt Q8N8J7) | -0.026 | 0.007 | -0.002 | – | 0.057 | 0.037 | -0.093 | 0.011 | 0.059 | 0.08
20 | DAXX (UniProt Q9UER7) | 0.018 | -0.006 | 0.204 | – | -0.111 | -0.102 | -0.077 | 0.047 | -0.093 | 0.027
21 | EIF4E isoform 2 (UniProt P06730) | -0.012 | -0.044 | 0.021 | 0.053 | -0.01 | -0.061 | 0.036 | -0.017 | -0.146 | 0.199
22 | DENND10 (UniProt Q8TCE6) | -0.041 | -0.241 | 0.121 | -0.041 | -0.048 | – | 0.076 | 0.007 | -0.031 | –
23 | EXOSC10 (UniProt Q01780) | -0.048 | 0.087 | – | -0.098 | -0.098 | -0.222 | -0.169 | -0.145 | 0.029 | -0.003
24 | DDX39A (UniProt O00148) | 0.037 | -0.104 | 0.034 | -0.096 | -0.037 | -0.123 | -0.002 | 0.018 | 0.038 | -0.016
25 | CTNNBL1 (UniProt Q8WYA6) | -0.362 | -1.24 (active) | – | – | – | – | 0.012 | 0.072 | – | –
26 | EIF4E2 (UniProt O60573) | -0.202 | -0.381 (active) | 0.124 | 0.018 | -0.053 | – | 0.063 | 0.035 | -0.034 | –
27 | DNAJC19 (UniProt Q96DA6) | -0.094 | -0.042 | -0.014 | -0.015 | 0.04 | -0.022 | 0.002 | -0.01 | -0.05 | -0.148
28 | EHD2 (UniProt Q9NZN4) | -0.073 | -0.243 (active) | 0.027 | 0.023 | -0.029 | -0.085 | 0.007 | 0.039 | -0.045 | -0.002
29 | EIF4G3 isoform 3 (UniProt O43432) | -0.074 | -0.165 | 0.007 | – | 0.012 | – | 0.039 | 0.019 | 0.021 | –
30 | DYNC1I2 isoform 2 (UniProt Q13409) | 0.012 | 0.045 | – | -0.06 | 0.086 | – | – | -0.022 | – | –
